# Inconclusive results are not listed. Values without a mark were called inactive. Calls of active or inactive are those of the source. Unless noted, calls come from the whole dose curve; as a rule, active = well fitted curve in the direction sought with a large enough effect; inconclusive = small, poorly fitted or top-dose-only effect, or another doubt; inactive = no such curve, though single readings can be large; an effect the other way counts as inactive or inconclusive.
# Key:
# [1] = Cell Viability - LYMP2-001 (AID 921); note: potency is the fitted concentration of half-maximal effect; nearly all actives have a fitted effect of over 70% in size
# Outline: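 Human lymphoblastoid LYMP2-001 cells, 2500 per well, in complete medium, treated 24 h at 37 C. Viability from cellular ATP by CellTiter-Glo luminescence; AC50 from Hill-equation fits of qHTS concentration-response.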
# [2] = Cell Viability - LYMP2-009 (AID 968); note: potency is the fitted concentration of half-maximal effect; nearly all actives have a fitted effect of over 55% in size
# [3] = Cell Viability - LYMP2-011 (AID 969);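 note: potency is the fitted concentration of half-maximal effect; cells exposed to compound for 24 hours; nearly all actives have a fitted effect of over 60% in size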
# Outline: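 Luminescent ATP read-out (CellTiter-Glo, 30 min RT) after 24 hr compound exposure at 37 C in human lymphoblastoid cells, 2500 cells/well. Decreasing ATP indicates cytotoxicity; AC50 from standard Hill fit.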
# [4] = Cell Viability - LYMP2-013 (AID 970); note: potency is the fitted concentration of half-maximal effect; nearly all actives have a fitted effect of over 55% in size
# Outline: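 CellTiter-Glo luminescence (cellular ATP) read after 30 min at RT. Cells: human lymphoblastoid line, 2500/well, 24 hr compound exposure at 37 C. Tetraoctylammonium bromide positive control; AC50 via standard Hill fit of qHTS titrations.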
# [5] = Cell Viability - LYMP2-015 (AID 971); note: potency is the fitted concentration of half-maximal effect; nearly all actives have a fitted effect of over 55% in size
# Outline: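 qHTS cytotoxicity: 2500 cells/well, 5 hr 37 C, compound 24 hr 37 C, CellTiter-Glo 30 min RT, luminescence. Loss of ATP = toxicity; AC50 via standard Hill fit.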
# [6] = Cell Viability - LYMP2-017 (AID 972);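 note: potency is the fitted concentration of half-maximal effect; cells exposed to compound for 24 hours at 37 °C; nearly all actives have a fitted effect of over 55% in size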
# Outline: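 Luminescent ATP read-out (CellTiter-Glo, 30 min RT) reports viable cell number. Cells: human lymphoblastoid line, 2500 per well, 5 hr preincubation, 24 hr compound exposure at 37 C. AC50 is derived from qHTS concentration-response data using the standard Hill model.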
# [7] = Cell Viability - LYMP2-019 (AID 973)
# Outline: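 qHTS, 1536-well; 2500 cells/well; 5 hr pre-incubation, 24 hr compound exposure, 37 C; CellTiter-Glo added, 30 min RT; luminescence read; AC50 via standard Hill equation.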
# [8] = Cell Viability - LYMP2-021 (AID 974)
# Outline: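 ATP luminescence (CellTiter-Glo, 30 min RT) after 24 h compound exposure at 37 C; 2500 human lymphoblastoid cells/well, 5 h settle beforehand. Cytotoxicity = concentration-dependent ATP drop, AC50 by Hill fit.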
# [9] = Cell Viability - LYMP2-023 (AID 975)
# Outline: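 CellTiter-Glo luminescence after 30 min at room temperature; decrease in intracellular ATP reflects toxicity. Cells: human lymphoblastoid line, 2500/well, 24 hr compound exposure at 37 C. AC50 fitted to standard Hill equation from concentration-response.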
# [10] = Cell Viability - LYMP2-025 (AID 976); note: potency is the fitted concentration of half-maximal effect
# Outline: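 CellTiter-Glo luminescence (cellular ATP) after 24 h compound exposure at 37 C; LYMP2-025 human lymphoblastoid cells, 2500/well, complete medium. Tetraoctylammonium bromide positive control. AC50 by Hill equation fit of qHTS concentration-response.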
# [11] = Cell Viability - LYMP2-002 (AID 977); note: potency is the fitted concentration of half-maximal effect
# Outline: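 In this qHTS viability screen, 2500 human lymphoblastoid cells per well receive compound for 24 hr at 37 C, and luciferase-based ATP luminescence gives the viability signal. Tetraoctylammonium bromide serves as positive control.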
# [12] = Cell Viability - LYMP2-006 (AID 978);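 note: potency is the fitted concentration of half-maximal effect; cells exposed to compound for 24 hours; nearly all actives have a fitted effect of over 60% in size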
# Outline: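 Human lymphoblastoid cells (LYMP2-006), 2500/well in complete medium, were treated with compound for 24 hr at 37 C. Cellular ATP was read by CellTiter-Glo luminescence after 30 min, and AC50 values came from Hill-equation fits of concentration-response data.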
# [13] = Cell Viability - LYMP2-007 (AID 979);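 note: potency is the fitted concentration of half-maximal effect; cells exposed to compound for 24 h before reading; nearly all actives have a fitted effect of over 60% in size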
# Outline: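 qHTS cytotoxicity: 2500 cells/well, 5 hr 37 C settle, compound 24 hr 37 C, CellTiter-Glo 30 min RT, luminescence. Decrease in ATP = toxicity. AC50 by standard Hill equation; tetraoctylammonium bromide positive control.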
# [14] = Cell Viability - LYMP2-008 (AID 980); note: potency is the fitted concentration of half-maximal effect; nearly all actives have a fitted effect of over 60% in size
# Outline: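 Luminescent ATP read-out (CellTiter-Glo, 30 min RT) after 24 hr compound exposure at 37 C of human lymphoblastoid cells in complete medium. Decrease in ATP taken as cytotoxicity; AC50 derived by standard Hill fit of qHTS concentration-response data.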
# [15] = Cell Viability - LYMP2-010 (AID 981)
# Outline: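 qHTS cytotoxicity, 1536-well: 2500 cells/well, 5 hr settle, 24 hr compound at 37 C, CellTiter-Glo 30 min RT, luminescence read. Decrease in ATP = toxicity; AC50 via standard Hill equation. Positive control tetraoctylammonium bromide.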
# [16] = Cell Viability - LYMP2-012 (AID 982)
# [17] = Cell Viability - LYMP2-014 (AID 983); note: potency is the fitted concentration of half-maximal effect; nearly all actives have a fitted effect of over 50% in size
# Outline: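 2500 cells/well, 5 hr 37 C; cpd 24 hr 37 C, complete medium; CellTiter-Glo 30 min RT, luminescence; ATP loss = toxicity; AC50 via Hill eqn; tetraoctylammonium bromide positive control.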
# [18] = Cell Viability - LYMP2-016 (AID 984)
# Outline: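 Human lymphoblastoid LYMP2-016 cells, 2500 per well, treated with compounds for 24 h at 37 C. Viability read as intracellular ATP by CellTiter-Glo luminescence after 30 min at room temperature; AC50 from Hill fits of concentration-response.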
# [19] = Cell Viability - LYMP2-020 (AID 986)
# Outline: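 qHTS, 2500 cells/well; 5 hr then 24 hr compound exposure, 37 C; CellTiter-Glo luminescence after 30 min RT; ATP decrease taken as cytotoxicity; AC50 via Hill equation; tetraoctylammonium bromide positive control.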
# [20] = Cell Viability - LYMP2-022 (AID 987)
# Outline: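 Luminescent ATP read-out (CellTiter-Glo, 30 min, RT) after 24 hr, 37 C compound exposure of 2500 human lymphoblastoid cells/well in complete medium. Cytotoxicity taken as concentration-dependent ATP loss; AC50 from standard Hill equation.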
# [21] = Cell Viability - LYMP2-024 (AID 988)
# Outline: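 ATP-based luminescence (CellTiter-Glo, 30 min RT) after 24 h compound exposure at 37 C of 2500 lymphoblastoid cells/well; decrease in ATP taken as cytotoxicity. qHTS concentration-response fitted to standard Hill equation for AC50.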
# [22] = Cell Viability - LYMP2-026 (AID 989); note: potency is the fitted concentration of half-maximal effect; nearly all actives have a fitted effect of over 50% in size
# Outline: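 qHTS cytotoxicity: 2500 cells/well, 5 hr 37 C, compound 24 hr 37 C, CellTiter-Glo 30 min RT, luminescence. Tetraoctylammonium bromide positive control. AC50 via standard Hill fit.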
# [23] = target: Glucocorticoid receptor (Homo sapiens) (UniProt P04150); assay: qHTS assay for small molecule antagonists of glucocorticoid receptor signaling (AID 588533; active = well fitted inhibition curve with a large enough effect in the signal ratio, with a control signal flat, not every such curve was filed as active; the % refers to the signal ratio;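 note: cells stimulated with 2 nM dexamethasone as agonist; % is set by controls: 0 for no effect and ±100 for the full control effect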)
# Outline: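 Antagonist-mode qHTS: compound titrations added to GRE-bla HeLa cells, then dexamethasone 2 nM final; 18 h, 37 C. CCF4 FRET fluorescence normalized to dexamethasone and DMSO; IC50 from Hill fit.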
# [24] = target: Peroxisome proliferator-activated receptor delta (Homo sapiens) (UniProt Q03181); assay: qHTS assay for small molecule agonists of peroxisome proliferator-activated receptor delta signaling (AID 588534; calls by dose curve;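 note: 0% = DMSO basal wells and 100% = positive control agonist at 10 µM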)
# Outline: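 Titration series tested in agonist mode on beta-lactamase reporter cells; 18 hrs at 37 C after a 5 hr pre-incubation. Readout: CCF4 fluorescence, 2 hrs RT. Hill equation gives EC50 and maximal response.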
# [25] = target: Voltage-gated inwardly rectifying potassium channel KCNH2 (Homo sapiens) (UniProt Q12809); assay: qHTS Assay for Small Molecule Inhibitors of the Human hERG Channel Activity (AID 588834);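 note: potency is the fitted concentration of half-maximal effect; lower thallium flux fluorescence means stronger hERG block; nearly all actives have a fitted effect of over 50% in size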
# Outline: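 Thallium serves as surrogate for K+ influx through BacMam-delivered hERG in U2OS cells. Compounds are added for about 10 minutes after dye loading; stimulation buffer then starts flux, monitored kinetically on FDSS.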
# [26] = qHTS assay for small molecule activators of the p53 signaling pathway (AID 651743; active = well fitted activation curve with a large enough effect in the signal ratio, not every such curve was filed as active; the % refers to the signal ratio; note: series mostly up to about 92 µM; % of control where 0% means no effect); conditions: HCT-116 p53RE-bla, beta-lactamase FRET ratio, 16 h; activation: active compounds read high
# Outline: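 Here HCT-116 cells with an integrated p53-responsive beta-lactamase gene were incubated with compounds (16 hours, 37 C) after a 5-hour plating period; beta-lactamase activity was detected as fluorescence intensity via B/G FRET substrate.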
# [27] = qHTS assay to identify small molecules that stimulate interleukin-8 (IL-8) secretion (AID 651758; active = well fitted activation curve with a large enough effect in the signal ratio; the % refers to the signal ratio; note: potency is the fitted concentration of half-maximal effect)
# Outline: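 Quantitative HTS in THP-1 monocytic cells at 2000 cells per well, with 16 hrs compound incubation at 37 C. IL-8 in the medium was then quantified by HTRF immunoassay, read after 1-3 hrs at room temperature.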
# [28] = target: Nuclear receptor ROR-gamma (Homo sapiens) (UniProt P51449); assay: qHTS assay for small molecule antagonists of the retinoid-related orphan receptor gamma (ROR-gamma) signaling pathway (AID 651802)
# Outline: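 Luciferase read-out: ONE-Glo luminescence after 30 min at room temperature, following 16hr doxycycline induction at 37C, 5% CO2 of CHO cells with TET-inducible ROR and RORE-LUC reporter; decreased luminescence = reduced reporter activity.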
# [29] = qHTS assay for small molecule antagonists of the retinoid-related orphan receptor gamma (ROR-gamma) signaling pathway - cell viability counter screen (AID 720652; active = well fitted curve in the direction sought with a large enough effect in the repeat runs; an effect the other way counts as inactive or inconclusive;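 note: potency is the fitted concentration of half-maximal effect; compound exposure lasted 16 hr before ATP read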)
# Outline: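 CHO RORE-LUC/TET-ROR line, 1,000 cells/well, 37 C 5% CO2 5 hr; cpd or DMSO + doxycycline induction, 16 hr. CellTiter-Glo, 30 min RT, luminescence = ATP content.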
# Chain of Peroxisome proliferator-activated receptor delta (Homo sapiens) (Q03181 whole entry, looked up): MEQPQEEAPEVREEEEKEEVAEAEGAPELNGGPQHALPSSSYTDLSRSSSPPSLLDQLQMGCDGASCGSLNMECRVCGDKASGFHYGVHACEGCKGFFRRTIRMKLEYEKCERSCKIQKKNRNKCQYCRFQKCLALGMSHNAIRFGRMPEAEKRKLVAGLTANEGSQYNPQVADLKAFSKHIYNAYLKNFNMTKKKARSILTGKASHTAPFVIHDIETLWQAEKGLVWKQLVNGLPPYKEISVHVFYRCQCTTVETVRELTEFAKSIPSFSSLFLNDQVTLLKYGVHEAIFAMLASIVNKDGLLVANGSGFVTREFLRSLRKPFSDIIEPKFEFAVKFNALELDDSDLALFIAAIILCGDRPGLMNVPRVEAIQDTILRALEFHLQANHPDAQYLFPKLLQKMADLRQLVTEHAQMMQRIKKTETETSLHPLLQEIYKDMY
# Chain of Nuclear receptor ROR-gamma (Homo sapiens) (P51449 whole entry, looked up): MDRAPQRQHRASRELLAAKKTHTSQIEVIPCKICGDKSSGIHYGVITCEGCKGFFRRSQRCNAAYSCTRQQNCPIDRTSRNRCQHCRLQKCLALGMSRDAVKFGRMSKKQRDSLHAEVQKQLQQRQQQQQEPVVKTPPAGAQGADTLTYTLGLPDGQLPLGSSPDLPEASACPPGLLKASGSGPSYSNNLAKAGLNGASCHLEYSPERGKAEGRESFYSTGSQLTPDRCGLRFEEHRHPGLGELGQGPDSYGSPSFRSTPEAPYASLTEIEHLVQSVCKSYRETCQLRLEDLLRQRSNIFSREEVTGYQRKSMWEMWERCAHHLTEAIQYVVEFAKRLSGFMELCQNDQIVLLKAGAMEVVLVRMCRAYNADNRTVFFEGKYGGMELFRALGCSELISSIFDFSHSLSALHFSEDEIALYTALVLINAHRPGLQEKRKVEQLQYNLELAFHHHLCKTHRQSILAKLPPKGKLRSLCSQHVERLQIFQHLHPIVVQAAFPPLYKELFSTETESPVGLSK
# Chain of Voltage-gated inwardly rectifying potassium channel KCNH2 (Homo sapiens) (Q12809 whole entry, looked up): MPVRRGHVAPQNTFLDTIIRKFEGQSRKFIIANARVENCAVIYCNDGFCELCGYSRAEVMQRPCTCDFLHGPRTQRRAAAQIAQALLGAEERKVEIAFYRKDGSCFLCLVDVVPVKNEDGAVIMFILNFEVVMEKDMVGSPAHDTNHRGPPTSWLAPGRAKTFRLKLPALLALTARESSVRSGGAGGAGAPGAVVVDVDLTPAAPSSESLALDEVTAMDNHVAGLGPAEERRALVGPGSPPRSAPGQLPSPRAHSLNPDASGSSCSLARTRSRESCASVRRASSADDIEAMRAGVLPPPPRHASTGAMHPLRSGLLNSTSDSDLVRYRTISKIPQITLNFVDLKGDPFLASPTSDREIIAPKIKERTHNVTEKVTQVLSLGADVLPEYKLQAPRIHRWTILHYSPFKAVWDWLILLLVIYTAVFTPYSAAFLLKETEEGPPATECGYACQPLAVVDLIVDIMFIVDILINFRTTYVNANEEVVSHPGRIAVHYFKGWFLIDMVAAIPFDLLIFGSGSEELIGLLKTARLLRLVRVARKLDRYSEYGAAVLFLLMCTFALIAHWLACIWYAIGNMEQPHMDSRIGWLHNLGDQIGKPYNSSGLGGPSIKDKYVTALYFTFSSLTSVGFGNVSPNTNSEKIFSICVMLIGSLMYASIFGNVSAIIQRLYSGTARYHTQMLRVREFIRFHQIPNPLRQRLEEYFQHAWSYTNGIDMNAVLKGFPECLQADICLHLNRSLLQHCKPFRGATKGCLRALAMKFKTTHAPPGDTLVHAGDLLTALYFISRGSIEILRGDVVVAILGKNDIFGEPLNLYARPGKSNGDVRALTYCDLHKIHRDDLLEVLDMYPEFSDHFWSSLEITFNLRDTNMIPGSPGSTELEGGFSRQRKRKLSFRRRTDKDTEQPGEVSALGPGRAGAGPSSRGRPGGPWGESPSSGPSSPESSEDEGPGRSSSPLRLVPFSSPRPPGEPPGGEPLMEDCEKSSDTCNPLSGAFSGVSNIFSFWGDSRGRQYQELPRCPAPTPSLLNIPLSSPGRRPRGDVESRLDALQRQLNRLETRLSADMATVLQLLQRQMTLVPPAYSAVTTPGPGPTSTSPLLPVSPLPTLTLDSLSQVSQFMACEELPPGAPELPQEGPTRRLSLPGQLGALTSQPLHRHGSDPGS
# Chain of Glucocorticoid receptor (Homo sapiens) (P04150 whole entry, looked up): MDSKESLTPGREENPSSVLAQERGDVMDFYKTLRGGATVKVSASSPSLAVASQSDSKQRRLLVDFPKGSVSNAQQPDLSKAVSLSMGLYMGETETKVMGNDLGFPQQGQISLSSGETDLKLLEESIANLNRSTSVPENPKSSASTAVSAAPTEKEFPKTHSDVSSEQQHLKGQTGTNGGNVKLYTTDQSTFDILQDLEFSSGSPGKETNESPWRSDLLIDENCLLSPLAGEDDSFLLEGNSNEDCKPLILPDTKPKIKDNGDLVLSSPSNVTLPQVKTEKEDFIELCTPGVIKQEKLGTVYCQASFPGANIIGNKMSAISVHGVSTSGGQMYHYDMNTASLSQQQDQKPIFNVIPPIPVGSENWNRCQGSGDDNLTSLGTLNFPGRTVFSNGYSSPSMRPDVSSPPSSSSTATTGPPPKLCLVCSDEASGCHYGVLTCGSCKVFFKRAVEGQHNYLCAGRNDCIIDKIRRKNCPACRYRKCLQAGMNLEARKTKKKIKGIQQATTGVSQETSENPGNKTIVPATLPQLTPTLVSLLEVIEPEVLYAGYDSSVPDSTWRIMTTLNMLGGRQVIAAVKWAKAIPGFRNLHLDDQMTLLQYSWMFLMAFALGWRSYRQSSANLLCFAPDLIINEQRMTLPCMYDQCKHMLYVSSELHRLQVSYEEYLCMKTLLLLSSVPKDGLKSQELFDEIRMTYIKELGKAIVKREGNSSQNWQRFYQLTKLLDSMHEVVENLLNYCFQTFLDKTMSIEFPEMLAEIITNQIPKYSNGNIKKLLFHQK
smiles,measurement,setting,value
ClC1=C(Cl)C(Cl)(Cl)C(Cl)=C1Cl,Potency,[1],5.01 µM (active)
same,Potency,[2],7.94 µM (active)
same,Potency,[3],6.31 µM (active)
same,Potency,[4],6.31 µM (active)
same,Potency,[5],3.98 µM (active)
same,Potency,[6],6.31 µM (active)
same,Potency,[7],6.31 µM (active)
same,Potency,[8],6.31 µM (active)
same,Potency,[9],5.01 µM (active)
same,Potency,[10],10 µM (active)
same,Potency,[11],6.31 µM (active)
same,Potency,[12],7.94 µM (active)
same,Potency,[13],3.16 µM (active)
same,Potency,[14],3.16 µM (active)
same,Potency,[15],5.01 µM (active)
same,Potency,[16],6.31 µM (active)
same,Potency,[17],7.94 µM (active)
same,Potency,[18],6.31 µM (active)
same,Potency,[19],7.94 µM (active)
same,Potency,[20],6.31 µM (active)
same,Potency,[21],3.16 µM (active)
same,Potency,[22],10 µM (active)
same,Potency,[23],inactive
same,outcome,[24],inactive
same,Potency,[25],22.4 µM (active)
same,activation,[26],12.3%
same,Potency,[27],29.8 µM (active)
same,Potency,[28],13.3 µM (active)
same,Potency,[29],11.9 µM (active)
